These results are taken from PubChem BioAssay (NCATS).

SMILES strings stand for the structures. Inconclusive results are not listed. Active and inactive are the calls of the source. Calls come from the whole dose curve; as a rule, active = well fitted inhibition curve with a large enough effect; inconclusive = small, poorly fitted or top-dose-only effect; inactive = flat fitted curve, though single readings scatter.

Holding throughout (assay): qHTS profiling for inhibitors of Plasmodium falciparum proliferation (AID 504749); note: nearly all actives have a fitted effect of over 60% in size
What all share (conditions): P. falciparum in erythrocytes, SYBR Green DNA, 72 h; series mostly up to 28.7 µM
A general note: In qHTS, concentration-response curves come from the screen itself.

The subject of one experiment is CP305. The procedure, abridged: (§1)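 Three-day growth assay of blood-stage parasites in erythrocytes (0.3% parasitemia, 2.5% hematocrit) at 37 C, 5% CO2, quantified by SYBR Green DNA staining after overnight detergent lysis.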
In another experiment the test system is CP335. The procedure, abridged: as §1
The next experiment concerns DIV14. The procedure, abridged: as §1
Another experiment has as its system CP286. The procedure, abridged: as §1
The test system of another experiment is CP291. The procedure, abridged:
as §1

The test system of the next experiment is CP297. The procedure, abridged: as §1
The subject of a further experiment is CP315. The procedure, abridged:
as §1

Another experiment concerns CP325. The procedure, abridged: as §1
A further experiment concerns CP329. The procedure, abridged:
as §1

In the next experiment the test system is DFO2036. The procedure, abridged:
as §1
Potency is the fitted concentration of half-maximal effect.

Regarding `Fc1ccc(C(c2ccc(F)cc2)N2CCN(CC=Cc3ccccc3)CC2)cc1`, the Potency in the experiment with CP305 was 13.5 µM (active); with CP335, 15.1 µM (active); with DIV14, 12 µM (active).

With `CS(=O)(=O)c1ccc(C2=C(c3ccccc3)C(=O)OC2)cc1`, the Potency result in the experiment on CP286, in the experiment with CP291, in the experiment on CP297, with CP305, in the experiment with CP315 and in the experiment with CP325 was “inactive” each time. The Potency result in the experiment on CP329, in the experiment with CP335, with DFO2036 and in the experiment on DIV14 was “inactive” in each case.

Consider `COc1ccnc(CS(=O)c2nc3ccc(OC(F)F)cc3[nH]2)c1OC` (stereo not given), for which the Potency result in the experiment with CP286, with CP291, with CP297, in the experiment on CP305, in the experiment on CP315 and in the experiment with CP325 was “inactive” throughout. Further, the Potency result with CP329, in the experiment on CP335, in the experiment on DFO2036 and with DIV14 was “inactive” each time.

Take `O=C1C(CCC(O)c2ccc(F)cc2)C(c2ccc(O)cc2)N1c1ccc(F)cc1` (stereo not given): the Potency result in the experiment on CP286, in the experiment on CP291, in the experiment with CP297, with CP305, in the experiment with CP315 and with CP325 was “inactive” in each case. Besides, the Potency result with CP329, in the experiment on CP335, with DFO2036 and in the experiment with DIV14 was “inactive” throughout.

Consider `COc1c(C)c2c(c(O)c1CC=C(C)CCC(=O)OCCN1CCOCC1)C(=O)OC2`, for which the Potency in the experiment on CP286 is 7.08 µM (active); in the experiment on CP291 it was 8.49 µM (active); in the experiment with CP297, 12 µM (active); in the experiment with CP305 it was 10.7 µM (active); in the experiment with CP315 it was 13.5 µM (active); in the experiment with CP325, 10.7 µM (active). In addition, the Potency in the experiment on CP329 was 7.57 µM (active); with CP335 it was 8.49 µM (active); in the experiment on DFO2036, 10 µM (active); in the experiment on DIV14 it was 13.5 µM (active).

For `COc1cc2c(cc1OC)CC(=O)N(CCCN(C)C[C@H]1Cc3cc(OC)c(OC)cc31)CC2`, the Potency entry in the experiment with CP286, in the experiment on CP291, in the experiment with CP297, in the experiment on CP305, with CP315 and in the experiment with CP325 was “inactive” each time. In addition, the Potency result in the experiment with CP329, in the experiment with CP335 and in the experiment on DFO2036 was “inactive” each time.

Regarding `NS(=O)(=O)c1cc(Cl)c(Cl)c(S(N)(=O)=O)c1`, the Potency result with CP286, in the experiment on CP291, in the experiment with CP297, in the experiment on CP305, in the experiment on CP315 and in the experiment with CP325 was “inactive” in each case. Besides, the Potency result in the experiment with CP329, with CP335, in the experiment on DFO2036 and in the experiment with DIV14 was “inactive” in each case.

As for `C=C1c2cccc(O)c2C(O)=C2C(=O)[C@@]3(O)C(O)=C(C(N)=O)C(=O)[C@@H](N(C)C)[C@@H]3[C@@H](O)[C@H]12`, the Potency entry in the experiment with CP291, in the experiment on CP297, in the experiment on CP305, in the experiment with CP315, in the experiment on CP325 and in the experiment with CP329 was “inactive” in each case. The Potency result with DFO2036 and in the experiment on DIV14 was “inactive” in each case.

As for `Cc1cc2nc3c(=O)[nH]c(=O)nc-3n(CC(O)C(O)C(O)CO)c2cc1C` (stereo not given), the Potency entry in the experiment on CP286, in the experiment with CP291, in the experiment on CP297, in the experiment with CP305, with CP315 and with CP325 was “inactive” throughout. The Potency entry with CP329, in the experiment on CP335 and with DFO2036 was “inactive” each time.

For the molecule `O=C(O)c1nc(=O)[nH]c(=O)[nH]1`, the Potency result with CP286, in the experiment on CP291, in the experiment with CP297, in the experiment with CP305, in the experiment on CP325 and with CP329 was “inactive” in each case. Also, the Potency entry with DFO2036 and in the experiment with DIV14 was “inactive” each time.

On to `CC(C)CN(C[C@@H](O)[C@H](Cc1ccccc1)NC(=O)O[C@H]1CO[C@H]2OCC[C@H]21)S(=O)(=O)c1ccc(N)cc1`, for which the Potency entry with CP286, with CP291, in the experiment on CP297, in the experiment on CP305, with CP315 and in the experiment with CP325 was “inactive” each time. In addition, the Potency entry in the experiment on CP329, in the experiment with CP335 and in the experiment on DFO2036 was “inactive” in each case.

Regarding `N#CC(c1ccc(Cl)cc1)c1c(Cl)cc(-n2ncc(=O)[nH]c2=O)cc1Cl` (stereo not given), the Potency entry in the experiment with CP286, in the experiment with CP291, in the experiment on CP297, in the experiment on CP305, with CP315 and in the experiment on CP325 was “inactive” each time. Moreover, the Potency result in the experiment on CP329, in the experiment on CP335 and in the experiment with DFO2036 was “inactive” in each case.

For the molecule `CN1CCN2c3ncccc3Cc3ccccc3C2C1` (stereo not given), the Potency entry in the experiment on CP286, with CP297, in the experiment with CP305, in the experiment with CP315, in the experiment on CP325 and with CP329 was “inactive” in each case. For the same molecule, in the experiment on DFO2036, the Potency entry is “inactive”.

As to `Clc1ccc(COC(Cn2ccnc2)c2ccc(Cl)cc2Cl)c(Cl)c1` (stereo not given), the Potency in the experiment on CP297 is 4.05 µM (active); in the experiment on CP325 it was 5.1 µM (active); in the experiment on DFO2036 it was 3.16 µM (active); with DIV14, 2.28 µM (active).

For the molecule `N#Cc1c(N(CC(=O)O)CC(=O)O)sc(C(=O)O)c1CC(=O)O`, the Potency entry in the experiment on CP286, in the experiment on CP291, with CP297, in the experiment on CP305, in the experiment with CP315 and in the experiment with CP325 was “inactive” in each case. In addition, the Potency result in the experiment on CP329, with CP335, with DFO2036 and in the experiment with DIV14 was “inactive” throughout.

Consider `CN1CC(=O)N2C(Cc3c([nH]c4ccccc34)[C@H]2c2ccc3c(c2)OCO3)C1=O` (stereo not given in full), for which the Potency entry in the experiment with CP286, with CP291, in the experiment on CP297, in the experiment on CP305, in the experiment with CP315 and in the experiment with CP325 was “inactive” in each case. For the same molecule, the Potency entry in the experiment on CP329, with CP335 and in the experiment with DFO2036 was “inactive” in each case.
